# Target: AACS
# Experiment: pooled miR-30 sensor sort-seq; sequence = guide strand
# Conditions: shRNA
# Note: reference of the scale not given here.
row,Sequence,sensor-assay potency score (higher = more potent)
1,TTTCGATGTGTCCACAACCTCA,-1.33
2,TTGATTCTGCAGTAGTCGCCAT,0.104
3,TCTGTCATTCTCTTTGTGCCGC,0.211
4,TTACAGTGCACACGGGTGCGGC,-0.808
5,TTGAGGGTGCCGTCACTCCGGC,-1.01
6,TTTTCTGCATAGTTGAGCCGAC,-0.296
7,TGATTCTGCAGTAGTCGCCATG,-0.951
8,TTGGAATCTTTGAAAGGTCTAT,0.0735
9,TAGGCCTTTAACCACCTGCTGC,-1.19
10,TACAGATCCAGGGTCTCGGGGT,-0.361
11,TAGCACAGGAGGATGTCACTGC,0.828
12,TTTGACGGCAACTTCCACTTTC,-0.286

# Target: AADACL2
# Experiment: as above
# Conditions: shRNA
row,Sequence,sensor-assay potency score (higher = more potent)
1,TAAACAGATGTCTTGACTCCAG,-0.578
2,TTGGCAAGTACAATCGTACTGG,0.407
3,TAAATGTACAAGTTTTAGCGAT,-0.754
4,TTCAGCATCATTCTGCACCTGT,0.443
5,TAACATACATAAGTCCATCATC,-1.34
6,TAACTGAGAATCATTGGCCAAC,-1.39
7,TACAACAACAGCATCAAGCGTG,-0.148
8,TTTTGTAAGAATTTTTTCCAAA,-1.07
9,TTTTATTTCAGCATCATTCTGC,0.839
10,TTTTTGGCAAGTACAATCGTAC,-0.474
11,TTGTAACATACATAAGTCCATC,-1.14
12,TATCTCTTATCCTAAGACCTAG,-0.412

# Source: the OligoGym collection
